Test results taken from PubChem BioAssay (EPA / NIEHS).
Active and inactive are the calls of the source. The calls were made as follows: active = hit-call score of the fitted dose curve at least 0.9, where 1 is the maximum; inactive = score below 0.9.

Key:
[1] = ATG_CRE_CIS: Attagene CIS-FACTORIAL HepG2 Assay for human cAMP Responsive Element (CRE) binding protein 3 (AID 2282926); settings: HepG2 CRE cis-reporter, Attagene multiplexed mRNA; actives raise or lower the signal
Method in brief: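 Multiplexed transcription-unit reporters transfected into HepG2; 24 h dosing; RT-PCR/capillary electrophoresis fluorescence read-out; bidirectional fit vs DMSO.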

[2] = biological target: CCAAT/enhancer-binding protein beta (Homo sapiens) (UniProt P17676); experiment: ATG_C_EBP_CIS: Attagene CIS-FACTORIAL HepG2 Assay for human CCAAT/Enhancer Binding Protein (C/EBP) beta (AID 2282927); settings: HepG2 Attagene cis-factorial transcription factor reporter; actives raise or lower the signal
CCAAT/enhancer-binding protein beta (Homo sapiens), sequence (P17676 whole entry, looked up): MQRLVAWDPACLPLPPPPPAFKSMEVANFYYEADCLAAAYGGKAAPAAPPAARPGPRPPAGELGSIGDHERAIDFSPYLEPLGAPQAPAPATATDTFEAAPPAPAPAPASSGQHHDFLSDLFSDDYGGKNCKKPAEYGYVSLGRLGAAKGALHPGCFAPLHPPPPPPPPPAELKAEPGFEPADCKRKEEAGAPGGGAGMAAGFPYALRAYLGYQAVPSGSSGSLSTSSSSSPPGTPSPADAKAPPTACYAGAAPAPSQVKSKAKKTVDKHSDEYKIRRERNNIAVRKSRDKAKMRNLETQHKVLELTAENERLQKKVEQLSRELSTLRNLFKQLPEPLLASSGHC
Method in brief: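 Endogenous transcription factor activity in human liver HepG2 cells is inferred from induction of a CEBPB-linked reporter mRNA. Exposure lasts 24 h; activity is fitted in both directions relative to DMSO.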

[3] = ATG_CMV_CIS: Attagene CIS-FACTORIAL HepG2 Assay for human CMV (Internal Marker) (AID 2282928); settings: HepG2 CMV promoter reporter, transcription factor profiling; actives raise or lower the signal;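 also: endpoint acts as a background internal control marker rather than a target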
Method in brief: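 Endogenous transcription factor activity read in HepG2 via transfected cis-promoter reporter units. After 24 h dosing, reporter mRNA measured by RT-PCR/capillary electrophoresis; gain or loss of signal fit relative to DMSO.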

[4] = ATG_DR4_LXR_CIS: Attagene CIS-FACTORIAL HepG2 Assay for human Liver X Receptor (LXR), DR4 submotif (AID 2282929); settings: HepG2 Attagene DR4 cis-reporter, mRNA transcription; actives raise or lower the signal
Method in brief: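 DR4 cis-reporter in HepG2, 24 h exposure. Detection: RT-PCR, 6-FAM labelling, CE fragment analysis. Endpoint fitted bidirectionally, DMSO = baseline.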

[5] = ATG_AP_1_CIS: Attagene CIS-FACTORIAL HepG2 Assay for human Activator Protein 1 (AP-1) (AID 2282931); settings: HepG2 Attagene cis-factorial AP-1 reporter mRNA; actives raise or lower the signal
Method in brief: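 Cis-regulated reporter units transiently expressed in HepG2 report endogenous transcription-factor activity. Signal: reporter mRNA at 24 h, via RT-PCR and fluorescent capillary electrophoresis. Endpoint derived by bidirectional fitting, DMSO as negative control.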

[6] = ATG_AP_2_CIS: Attagene CIS-FACTORIAL HepG2 Assay for human Activator Protein 2 (AP-2) (AID 2282932); settings: HepG2 AP-2 cis-reporter, Attagene transcription factor profiling; actives raise or lower the signal
Method in brief: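 HepG2, transient MRTU transfection, cis-regulated reporters; 24 h compound exposure; RNA isolated, RT-PCR, 6-FAM labelling, HpaI digest, CE fluorescence. DMSO = negative control/baseline, bidirectional fit.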

[7] = ATG_BRE_CIS: Attagene CIS-FACTORIAL HepG2 Assay for human Bone Morphogenetic Protein (BMP) Response Element (BRE) (AID 2282933); settings: HepG2 BMP response element reporter, Attagene transcription factor profiling; actives raise or lower the signal
Method in brief: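 A HepG2 multiplex reporter system measured inducible reporter mRNA 24 h post-dosing. Detection: RT-PCR, 6-FAM primer extension, HpaI digestion, capillary electrophoresis. Activity fitted bidirectionally relative to DMSO.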

[8] = biological target: Retinoic acid receptor alpha (Homo sapiens) (UniProt P10276); experiment: ATG_DR5_RAR_CIS: Attagene CIS-FACTORIAL HepG2 Assay for human Retinoic Acid Receptor Alpha (RARE), DR5 submotif (AID 2282934); settings: HepG2 Attagene cis-factorial RARE DR5 reporter, mRNA; actives raise or lower the signal
Retinoic acid receptor alpha (Homo sapiens), sequence (P10276 whole entry, looked up): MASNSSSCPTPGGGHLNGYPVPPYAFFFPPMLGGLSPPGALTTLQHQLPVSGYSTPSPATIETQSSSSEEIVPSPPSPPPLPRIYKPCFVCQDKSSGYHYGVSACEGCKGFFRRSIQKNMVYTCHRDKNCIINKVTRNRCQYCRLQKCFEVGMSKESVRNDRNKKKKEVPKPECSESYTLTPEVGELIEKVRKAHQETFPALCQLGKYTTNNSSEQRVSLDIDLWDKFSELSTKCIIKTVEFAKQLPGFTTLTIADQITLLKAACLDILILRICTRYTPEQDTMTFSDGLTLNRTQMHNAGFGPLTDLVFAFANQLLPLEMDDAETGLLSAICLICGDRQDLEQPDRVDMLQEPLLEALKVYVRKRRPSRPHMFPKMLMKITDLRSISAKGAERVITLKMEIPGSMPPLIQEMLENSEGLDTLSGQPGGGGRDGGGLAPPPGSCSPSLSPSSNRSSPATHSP
Method in brief: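 Transient MRTU transfection of HepG2; 24 h compound treatment; TriZol RNA, oligo(dT) RT, PCR, FAM labelling, capillary electrophoresis. Bidirectional fit vs DMSO. Endogenous TF activity at DR5 RARE.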

[9] = biological target: Transcription factor E2F1 (Homo sapiens) (UniProt Q01094); experiment: ATG_E2F_CIS: Attagene CIS-FACTORIAL HepG2 Assay for human E2F Transcription Factor 1 (AID 2282935); settings: HepG2 Attagene cis-reporter, E2F reporter RNA transcripts; actives raise or lower the signal
Transcription factor E2F1 (Homo sapiens), sequence (Q01094 whole entry, looked up): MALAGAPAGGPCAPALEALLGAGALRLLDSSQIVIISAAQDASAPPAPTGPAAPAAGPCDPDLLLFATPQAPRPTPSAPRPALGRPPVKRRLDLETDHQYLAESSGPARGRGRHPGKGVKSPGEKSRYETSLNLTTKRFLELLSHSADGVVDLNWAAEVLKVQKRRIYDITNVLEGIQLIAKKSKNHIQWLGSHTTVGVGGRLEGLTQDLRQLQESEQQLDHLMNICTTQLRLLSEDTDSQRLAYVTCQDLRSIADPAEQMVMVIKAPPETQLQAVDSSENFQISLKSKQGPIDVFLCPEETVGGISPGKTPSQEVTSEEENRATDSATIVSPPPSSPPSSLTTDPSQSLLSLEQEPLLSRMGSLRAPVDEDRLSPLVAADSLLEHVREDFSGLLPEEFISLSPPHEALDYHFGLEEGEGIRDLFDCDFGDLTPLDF
Method in brief: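 Cis-element reporter mRNA induction in transiently transfected HepG2, 24 h exposure. Activity fitted in both directions relative to DMSO negative control.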

[10] = ATG_E_Box_CIS: Attagene CIS-FACTORIAL HepG2 Assay for human Enhancer Box (E-box) (AID 2282936); settings: HepG2 E-box cis-reporter transcription, actives raise or lower the signal
Method in brief: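 Cells: HepG2 (human liver), transient MRTU transfection. Exposure 24 h. RNA → oligo(dT) RT → PCR → 6-FAM label → HpaI → CE. Activity fitted both directions relative to DMSO.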

[11] = ATG_M_61_CIS: Attagene CIS-FACTORIAL HepG2 Assay for M61 Transcription Factor (Internal Marker) (AID 2282937); settings: HepG2 Attagene CIS-FACTORIAL M61 internal marker reporter; actives raise or lower the signal
Method in brief: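 Background-control endpoint: HepG2 cells with cis-regulated reporter constructs, 24 h exposure, reporter mRNA detected via fluorescent primer extension and capillary electrophoresis; values from bidirectional fitting with DMSO baseline.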

[12] = ATG_EGR_CIS: Attagene CIS-FACTORIAL HepG2 Assay for human Early Growth Response 1 (EGR1) (AID 2282938); settings: HepG2 Attagene CIS-FACTORIAL EGR reporter mRNA; actives raise or lower the signal
Method in brief: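 Endpoint derived by bidirectional fitting versus DMSO vehicle. Method: cis-promoter reporter units transfected into HepG2, 24 h dosing, RNA isolation, RT-PCR with 6-FAM primer extension and HpaI digestion, then capillary electrophoresis fluorescence detection.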

[13] = ATG_M_19_CIS: Attagene CIS-FACTORIAL HepG2 Assay for M19 Transcription Factor (Internal Marker) (AID 2282939); settings: HepG2 Attagene CIS-FACTORIAL M19 internal marker reporter; actives raise or lower the signal
Method in brief: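 Chemical-treated HepG2 (24 h) with MRTU constructs; reporter transcripts detected by fluorescent RT-PCR fragment analysis on capillary electrophoresis. Internal background marker, DMSO as baseline.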

[14] = ATG_Ets_CIS: Attagene CIS-FACTORIAL HepG2 Assay for human Erythroblast Transformation Specific (ETS) (AID 2282941); settings: HepG2 ETS cis-reporter transcription, actives raise or lower the signal
Method in brief: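 Steps: transfect HepG2 with multiple reporter units; treat compound 24 h; isolate RNA, DNase-treat, reverse-transcribe; PCR-amplify, label with 6-FAM, digest with HpaI; separate by capillary electrophoresis. Activity fitted both directions versus DMSO.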

[15] = biological target: Hepatocyte nuclear factor 3-beta (Homo sapiens) (UniProt Q9Y261); experiment: ATG_FoxA2_CIS: Attagene CIS-FACTORIAL HepG2 Assay for human Forkhead box A2 (FOXA2) (AID 2282942); settings: HepG2 cis-reporter transcription factor activity, 24 h; actives raise or lower the signal
Hepatocyte nuclear factor 3-beta (Homo sapiens), sequence (Q9Y261 whole entry, looked up): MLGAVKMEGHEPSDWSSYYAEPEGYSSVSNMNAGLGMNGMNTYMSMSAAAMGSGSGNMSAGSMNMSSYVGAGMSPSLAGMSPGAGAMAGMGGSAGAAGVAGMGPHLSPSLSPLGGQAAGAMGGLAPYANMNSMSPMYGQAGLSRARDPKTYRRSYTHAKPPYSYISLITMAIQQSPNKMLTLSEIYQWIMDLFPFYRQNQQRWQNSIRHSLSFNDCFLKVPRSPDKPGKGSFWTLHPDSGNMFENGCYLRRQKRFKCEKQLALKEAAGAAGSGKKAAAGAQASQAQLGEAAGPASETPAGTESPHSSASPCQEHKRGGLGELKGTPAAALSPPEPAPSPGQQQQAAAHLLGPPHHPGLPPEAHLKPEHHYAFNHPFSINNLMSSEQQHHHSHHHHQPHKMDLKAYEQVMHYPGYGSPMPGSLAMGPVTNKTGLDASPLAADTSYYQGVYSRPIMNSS
Method in brief: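 Measured: reporter mRNA induction or loss in HepG2 transiently carrying multiple cis-regulated reporter units, 24 h after dosing. Quantified by RT-PCR plus capillary electrophoresis, normalised to DMSO.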

[16] = ATG_FoxO_CIS: Attagene CIS-FACTORIAL HepG2 Assay for human Forkhead box O (FoxO) (AID 2282943); settings: HepG2 Attagene cis-reporter, FoxO element, mRNA; actives raise or lower the signal
Method in brief: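 HepG2, transient MRTU transfection (cis element, endogenous TFs). Dose 24 h. TriZol RNA → oligo(dT) RT → PCR → 6-FAM primer extension → HpaI cut → CE. Gain/loss vs DMSO.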

[17] = ATG_GATA_CIS: Attagene CIS-FACTORIAL HepG2 Assay for human GATA Binding Protein (AID 2282944); settings: HepG2 GATA cis-element reporter, Attagene multiplex mRNA; actives raise or lower the signal
Method in brief: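 Transfected cis-reporter HepG2 cells were treated with chemicals for 24 hours. Total RNA was then converted to cDNA, amplified with reporter-specific primers and analysed by fluorescent capillary electrophoresis, using DMSO-treated wells as baseline.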

[18] = ATG_GLI_CIS: Attagene CIS-FACTORIAL HepG2 Assay for human Zinc Finger Protein GLI1 (AID 2282945); settings: HepG2, Attagene cis-factorial reporter mRNA, GLI element; actives raise or lower the signal
Method in brief: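 Bidirectional curve fits relative to DMSO, using reporter mRNA levels from RT-PCR plus capillary electrophoresis. Cells were HepG2 transiently carrying cis-regulated reporter constructs, harvested 24 h after dosing.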

[19] = biological target: Aryl hydrocarbon receptor (Homo sapiens) (UniProt P35869); experiment: ATG_Ahr_CIS: Attagene CIS-FACTORIAL HepG2 Assay for human Aryl Hydrocarbon Receptor (Ahr) (AID 2282930); settings: HepG2 AhR cis-factorial reporter transcription; actives raise or lower the signal
Aryl hydrocarbon receptor (Homo sapiens), sequence (P35869 whole entry, looked up): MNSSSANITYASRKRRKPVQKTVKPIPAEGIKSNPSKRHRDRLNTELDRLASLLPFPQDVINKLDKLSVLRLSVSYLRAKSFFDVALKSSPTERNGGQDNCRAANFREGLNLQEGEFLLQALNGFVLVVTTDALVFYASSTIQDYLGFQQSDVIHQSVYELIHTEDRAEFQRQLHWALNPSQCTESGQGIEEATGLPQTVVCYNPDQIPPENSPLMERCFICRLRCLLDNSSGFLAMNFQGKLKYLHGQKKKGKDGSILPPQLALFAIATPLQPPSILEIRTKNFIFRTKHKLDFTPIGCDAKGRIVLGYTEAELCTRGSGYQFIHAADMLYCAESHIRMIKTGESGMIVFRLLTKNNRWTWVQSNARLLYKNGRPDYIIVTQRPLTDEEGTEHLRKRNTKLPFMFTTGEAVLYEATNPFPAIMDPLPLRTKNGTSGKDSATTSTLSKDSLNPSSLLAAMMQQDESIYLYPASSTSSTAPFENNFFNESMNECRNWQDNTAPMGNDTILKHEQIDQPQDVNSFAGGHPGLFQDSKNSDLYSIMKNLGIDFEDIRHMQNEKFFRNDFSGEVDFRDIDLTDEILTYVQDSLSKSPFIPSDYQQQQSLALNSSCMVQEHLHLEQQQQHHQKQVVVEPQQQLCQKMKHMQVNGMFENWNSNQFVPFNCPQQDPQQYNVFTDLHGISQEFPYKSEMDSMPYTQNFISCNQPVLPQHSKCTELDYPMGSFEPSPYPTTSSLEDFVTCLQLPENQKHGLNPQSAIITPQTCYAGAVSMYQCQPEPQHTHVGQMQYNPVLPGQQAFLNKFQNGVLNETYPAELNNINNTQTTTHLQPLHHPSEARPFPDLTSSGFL
Method in brief: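 Transient MRTU transfection of HepG2 → 24 h compound exposure → total RNA, oligo(dT) RT → PCR, 6-FAM extension, HpaI cut → CE fluorescence. DMSO = baseline; bidirectional curve fit.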

[20] = ATG_ERE_CIS: Attagene CIS-FACTORIAL HepG2 Assay for Estrogen Response Element (ERE) (AID 2282940); settings: HepG2 ERE cis-reporter, Attagene RNA transcript; actives raise or lower the signal
Method in brief: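 Human liver cells (HepG2) bearing transiently transfected, promoter-regulated reporter units were exposed 24 h. Reporter mRNA induction was detected by capillary electrophoresis of labelled RT-PCR products and fitted bidirectionally to DMSO.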

SMILES: C[C@H]1C[C@@H]2[C@H]([C@@H](O)C[C@@]3(C)[C@H]2CC[C@]3(O)C(=O)CO)[C@@]2(C)C=CC(=O)C=C12
- outcome [1]: inactive
- outcome [2]: inactive
- outcome [3]: inactive
- outcome [4]: inactive
- outcome [5]: inactive
- outcome [6]: inactive
- outcome [7]: inactive
- outcome [8]: inactive
- outcome [9]: inactive
- outcome [10]: inactive
- outcome [11]: inactive
- outcome [12]: inactive
- outcome [13]: inactive
- outcome [14]: inactive
- outcome [15]: inactive
- outcome [16]: inactive
- outcome [17]: inactive
- outcome [18]: inactive

SMILES: CCCC(C)C=O (stereo not given)
- outcome [1]: inactive
- outcome [2]: inactive
- outcome [3]: inactive
- outcome [4]: inactive
- outcome [19]: inactive
- outcome [6]: inactive
- outcome [7]: inactive
- outcome [9]: inactive
- outcome [10]: inactive
- outcome [11]: inactive
- outcome [12]: inactive
- outcome [13]: inactive
- outcome [20]: inactive
- outcome [14]: inactive
- outcome [15]: inactive
- outcome [16]: inactive
- outcome [17]: inactive
- outcome [18]: inactive

SMILES: CC(C)(C)C(=O)c1ccccc1
- outcome [1]: inactive
- outcome [2]: inactive
- outcome [3]: inactive
- outcome [4]: inactive
- outcome [5]: inactive
- outcome [6]: inactive
- outcome [7]: inactive
- outcome [9]: inactive
- outcome [10]: inactive
- outcome [11]: inactive
- outcome [12]: inactive
- outcome [13]: inactive
- outcome [20]: inactive
- outcome [14]: inactive
- outcome [15]: inactive
- outcome [16]: inactive
- outcome [17]: inactive
- outcome [18]: inactive

SMILES: CCC(O)CO (stereo not given)
- outcome [1]: inactive
- outcome [2]: inactive
- outcome [3]: inactive
- outcome [4]: inactive
- outcome [19]: inactive
- outcome [5]: inactive
- outcome [6]: inactive
- outcome [9]: inactive
- outcome [10]: inactive
- outcome [12]: inactive
- outcome [13]: inactive
- outcome [14]: inactive
- outcome [15]: inactive
- outcome [16]: inactive
- outcome [18]: inactive

SMILES: CC(C)=CCC[C@](C)(O)[C@@H]1CC=C(C)CC1
- outcome [1]: inactive
- outcome [2]: inactive
- AC50 [3]: 49.5 µM (active)
- outcome [4]: inactive
- outcome [5]: inactive
- outcome [6]: inactive
- outcome [7]: inactive
- outcome [8]: inactive
- outcome [9]: inactive
- outcome [10]: inactive
- outcome [12]: inactive
- outcome [13]: inactive
- outcome [15]: inactive
- outcome [16]: inactive
- outcome [17]: inactive
- outcome [18]: inactive

SMILES: C/C=C(\C)C(=O)OCc1ccccc1
- outcome [1]: inactive
- outcome [2]: inactive
- outcome [3]: inactive
- outcome [4]: inactive
- outcome [19]: inactive
- outcome [6]: inactive
- outcome [8]: inactive
- outcome [9]: inactive
- outcome [10]: inactive
- outcome [12]: inactive
- outcome [13]: inactive
- outcome [14]: inactive
- outcome [15]: inactive
- outcome [16]: inactive
- outcome [17]: inactive
- outcome [18]: inactive

SMILES: Nc1cc(N)cc(C(=O)O)c1
- outcome [1]: inactive
- outcome [2]: inactive
- outcome [3]: inactive
- outcome [4]: inactive
- outcome [19]: inactive
- outcome [5]: inactive
- outcome [6]: inactive
- outcome [9]: inactive
- outcome [11]: inactive
- outcome [12]: inactive
- outcome [13]: inactive
- outcome [14]: inactive
- outcome [15]: inactive
- outcome [16]: inactive
- outcome [17]: inactive
- outcome [18]: inactive

SMILES: OCCN1CCNCC1
- outcome [1]: inactive
- outcome [2]: inactive
- outcome [3]: inactive
- outcome [4]: inactive
- outcome [19]: inactive
- outcome [5]: inactive
- outcome [6]: inactive
- outcome [9]: inactive
- outcome [10]: inactive
- outcome [12]: inactive
- outcome [13]: inactive
- outcome [20]: inactive
- outcome [14]: inactive
- outcome [15]: inactive
- outcome [16]: inactive
- outcome [17]: inactive
- outcome [18]: inactive

SMILES: O=Cc1ccc(Cl)c([N+](=O)[O-])c1
- AC50 [1]: 129 µM (active)
- outcome [2]: inactive
- AC50 [3]: 168 µM (active)
- AC50 [4]: 48.4 µM (active)
- outcome [19]: inactive
- outcome [6]: inactive
- AC50 [7]: 131 µM (active)
- outcome [9]: inactive
- AC50 [10]: 47.7 µM (active)
- outcome [11]: inactive
- outcome [20]: inactive
- AC50 [14]: 134 µM (active)
- AC50 [15]: 145 µM (active)
- AC50 [16]: 128 µM (active)
- outcome [17]: inactive
- AC50 [18]: 165 µM (active)
